From PubChem BioAssay (EPA / NIEHS)
Where “and” joins values, the source holds several entries; their conditions need not be identical. Identical values can stand only once. Inconclusive results are not listed. More than one record can exist for a structure, and the calls need not agree. Calls of active or inactive are those of the source. How the source made its calls, unless noted: active means hit-call score of the fitted dose curve at least 0.9, where 1 is the maximum; inactive means score below 0.9.

Experiments:
[1] = BSK_4H_Eotaxin3: BioMAP Diversity Plus: 4H Assay for Eotaxin 3 Biomarker Activity (AID 2283000); details: primary human endothelial cells (HUVEC); actives raise or lower the signal
Summary of the method: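 Human umbilical vein endothelial cells (BSK_4H system) dosed with test chemical; Eotaxin-3 (CCL26) measured by ELISA 24 h after dosing. Bidirectional curve fitting relative to DMSO negative control as baseline.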

[2] = target: human Peroxisome Proliferator-activated Receptor alpha (PPARa), PPARA (gene 5465) (UniProt Q07869); assay: ATG_PPARa_TRANS: Attagene TRANS-FACTORIAL HepG2 Assay for human Peroxisome Proliferator-activated Receptor alpha (PPARa) (AID 2283001; active means hit-call score of the fitted dose curve at least 0.9, where 1 is the maximum;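 on AC50: potency for gain of reporter signal over DMSO so agonist or activator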)
human Peroxisome Proliferator-activated Receptor alpha (PPARa), PPARA (gene 5465), sequence (Q07869 whole entry, looked up, the tested form may be a part): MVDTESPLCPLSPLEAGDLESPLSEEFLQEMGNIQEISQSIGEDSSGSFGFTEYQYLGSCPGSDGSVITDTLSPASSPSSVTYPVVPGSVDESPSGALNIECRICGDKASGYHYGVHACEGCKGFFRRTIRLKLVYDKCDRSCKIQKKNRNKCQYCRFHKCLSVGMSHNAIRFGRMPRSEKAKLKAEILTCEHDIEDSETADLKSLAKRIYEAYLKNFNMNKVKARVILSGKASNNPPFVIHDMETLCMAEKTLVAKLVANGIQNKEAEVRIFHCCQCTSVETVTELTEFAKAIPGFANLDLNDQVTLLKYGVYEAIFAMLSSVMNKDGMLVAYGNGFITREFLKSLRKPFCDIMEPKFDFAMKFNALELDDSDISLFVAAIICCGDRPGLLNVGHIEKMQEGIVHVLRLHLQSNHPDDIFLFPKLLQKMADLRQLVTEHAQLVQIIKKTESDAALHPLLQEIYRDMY
Summary of the method: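 HepG2 cells transiently transfected with multiplexed GAL4-UAS reporter units and chimeric NR-Gal4 constructs were dosed for 24 h. Reporter mRNA was measured by RT-PCR with fluorescent labelling and capillary electrophoresis; gain of signal fitted against DMSO.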

[3] = read-out: Intercellular Adhesion Molecule 1 (ICAM1), ICAM1 (gene 3383); assay: BSK_3C_ICAM1: BioMAP Diversity Plus: 3C Assay for Intercellular Adhesion Molecule 1 (ICAM1) Biomarker Activity (AID 2283003); details: primary human endothelial cells (HUVEC); actives raise or lower the signal
Summary of the method: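 Primary human umbilical vein endothelial cells in the BioMAP 3C system were exposed to chemicals for 24 h, then ICAM-1 was quantified by ELISA. Activity was fitted bidirectionally against the DMSO negative control baseline.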

[4] = BSK_3C_Proliferation: Cell Proliferation Assessment in the BioMAP Diversity Plus: 3C Assay (AID 2283006); details: primary human endothelial cells (HUVEC);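 on AC50: potency may reflect either rise or fall in cell number versus DMSO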
Summary of the method: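 Human umbilical vein endothelial cells were grown sub-confluent and exposed to chemical for 48 h, then fixed with 10% TCA and stained with 0.1% sulforhodamine B; absorbance at 560 nm gave relative cell number, fitted bidirectionally against DMSO baseline.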

[5] = target: Retinoic acid receptor RXR-alpha (Homo sapiens) (UniProt P19793); assay: ATG_RXRa_TRANS: Attagene TRANS-FACTORIAL HepG2 Assay for human Retinoid X Receptor alpha (RXRa) (AID 2283012; active means hit-call score of the fitted dose curve at least 0.9, where 1 is the maximum)
Summary of the method: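 HepG2 cells transiently transfected with multiplexed GAL4-UAS reporter units and chimeric NR-GAL4 fusions, dosed 24 h. Reporter mRNA measured by RT-PCR, FAM labelling, HpaI digestion and capillary electrophoresis; gain-of-signal fitted relative to DMSO baseline.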

[6] = target: human Thyroid Receptor alpha (THRa1), THRA (gene 7067) (UniProt P10827); assay: ATG_THRa1_TRANS: Attagene TRANS-FACTORIAL HepG2 Assay for human Thyroid Receptor alpha (THRa1) (AID 2283014; active means hit-call score of the fitted dose curve at least 0.9, where 1 is the maximum)
human Thyroid Receptor alpha (THRa1), THRA (gene 7067), sequence (P10827 whole entry, looked up, the tested form may be a part): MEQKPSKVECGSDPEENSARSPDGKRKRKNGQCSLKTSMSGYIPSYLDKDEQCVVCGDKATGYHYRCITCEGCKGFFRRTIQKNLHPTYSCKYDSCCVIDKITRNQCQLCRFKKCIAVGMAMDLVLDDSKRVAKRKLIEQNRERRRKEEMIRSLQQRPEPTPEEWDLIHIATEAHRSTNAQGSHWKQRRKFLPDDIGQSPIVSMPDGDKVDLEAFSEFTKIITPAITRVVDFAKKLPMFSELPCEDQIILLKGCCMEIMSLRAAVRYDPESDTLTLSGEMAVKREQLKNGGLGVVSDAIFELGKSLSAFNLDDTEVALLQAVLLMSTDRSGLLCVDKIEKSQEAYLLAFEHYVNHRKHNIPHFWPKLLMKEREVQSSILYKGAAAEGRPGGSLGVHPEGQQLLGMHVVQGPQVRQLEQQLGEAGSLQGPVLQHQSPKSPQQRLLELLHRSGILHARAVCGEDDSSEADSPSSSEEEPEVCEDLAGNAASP
Summary of the method: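 Transcripts from GAL4-UAS-driven reporters, measured after 24 h compound exposure by RT-PCR plus capillary electrophoresis of 6-FAM-labeled fragments, were fitted for gain of signal relative to DMSO. Cells: transiently transfected HepG2 expressing NR-Gal4 chimeras.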

[7] = read-out: E-selectin (Homo sapiens) (UniProt P16581); assay: BSK_3C_Eselectin: BioMAP Diversity Plus: 3C Assay for Eselectin Biomarker Activity (AID 2283015); details: primary human endothelial cells (HUVEC); actives raise or lower the signal
Summary of the method: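 E-selectin ELISA readout, fitted bidirectionally relative to DMSO, taken 24 h post-dosing in HUVEC cultures of the 3C system. Overt cytotoxicity tracked with sulforhodamine B staining of parallel wells.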

[8] = read-out: Interleukin-1 alpha (IL1a), IL1A (gene 3552); assay: BSK_BE3C_IL1a: BioMAP Diversity Plus: BE3C Assay for Interleukin-1 alpha (IL1a) Biomarker Activity (AID 2283016); details: primary human bronchial epithelial cells; actives raise or lower the signal
Summary of the method: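 Human primary bronchial epithelial cells (BE3C system) were dosed with compound and IL-1a measured by ELISA 24 h later. Activity was fitted bidirectionally against DMSO baseline; cytotoxicity was tracked in parallel cultures by SRB total-protein staining.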

[9] = read-out: Monocyte Chemoattractant Protein-1 (MCP1), CCL2 (gene 6347); assay: BSK_3C_MCP1: BioMAP Diversity Plus: 3C Assay for Monocyte Chemoattractant Protein-1 (MCP1) Biomarker Activity (AID 2283017); details: primary human endothelial cells (HUVEC); actives raise or lower the signal
Summary of the method: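 MCP-1 was measured by ELISA 24 h after dosing in primary HUVEC 3C cultures and fitted in both directions relative to DMSO; cytotoxicity was checked by SRB total-protein staining in parallel wells.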

[10] = read-out: Monocyte Chemoattractant Protein-1 (MCP1), CCL2 (gene 6347); assay: BSK_4H_MCP1: BioMAP Diversity Plus: 4H Assay for Monocyte Chemoattractant Protein-1 (MCP1) Biomarker Activity (AID 2283018); details: primary human endothelial cells (HUVEC); actives raise or lower the signal
Summary of the method: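 Human umbilical vein endothelial cells (4H system) dosed with chemical; MCP-1 measured by ELISA 24 h after dosing. Bidirectional curve fitting against DMSO negative control as baseline; parallel SRB total-protein staining tracks overt cytotoxicity.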

[11] = read-out: Human Leukocyte Antigen - DR isotype (HLADR), HLA-DRA (gene 3122); assay: BSK_3C_HLADR: BioMAP Diversity Plus: 3C Assay for Human Leukocyte Antigen - DR isotype (HLADR) Biomarker Activity (AID 2283019); details: primary human endothelial cells (HUVEC); actives raise or lower the signal
Summary of the method: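 Bidirectional fitting against DMSO was applied to the HLA-DR ELISA signal from human umbilical vein endothelial cells, 24 h post-dose. Cytotoxicity came from parallel SRB total-protein staining; 3C proliferation was counted by SRB at 48 h.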

[12] = target: human Retinoic Acid Receptor beta (RARb), RARB (gene 5915) (UniProt P10826); assay: ATG_RARb_TRANS: Attagene TRANS-FACTORIAL HepG2 Assay for human Retinoic Acid Receptor beta (AID 2283004; active means hit-call score of the fitted dose curve at least 0.9, where 1 is the maximum)
human Retinoic Acid Receptor beta (RARb), RARB (gene 5915), sequence (P10826 whole entry, looked up, the tested form may be a part): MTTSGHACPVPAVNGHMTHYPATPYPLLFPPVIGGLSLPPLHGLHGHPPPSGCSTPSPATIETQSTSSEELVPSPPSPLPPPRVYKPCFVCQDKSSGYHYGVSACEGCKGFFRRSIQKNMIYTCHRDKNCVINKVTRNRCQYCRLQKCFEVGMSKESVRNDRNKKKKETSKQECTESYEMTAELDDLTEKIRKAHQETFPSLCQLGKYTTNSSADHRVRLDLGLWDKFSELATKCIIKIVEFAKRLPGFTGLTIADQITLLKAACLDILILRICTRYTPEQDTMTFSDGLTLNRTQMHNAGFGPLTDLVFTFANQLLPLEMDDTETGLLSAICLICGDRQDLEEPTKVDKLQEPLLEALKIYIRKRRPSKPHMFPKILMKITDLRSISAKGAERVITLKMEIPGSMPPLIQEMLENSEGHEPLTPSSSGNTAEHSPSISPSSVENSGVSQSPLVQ
Summary of the method: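 Induction of reporter mRNA from a chimeric RARb-Gal4 construct was measured by RT-PCR, FAM labelling, HpaI digestion and capillary electrophoresis. Measurements followed 24 h compound treatment of transiently transfected human HepG2 liver cells, with DMSO as baseline.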

[13] = target: Retinoic acid receptor alpha (Homo sapiens) (UniProt P10276); assay: ATG_RARa_TRANS: Attagene TRANS-FACTORIAL HepG2 Assay for human Retinoic Acid Receptor alpha (RARa) (AID 2283005; active means hit-call score of the fitted dose curve at least 0.9, where 1 is the maximum)
Retinoic acid receptor alpha (Homo sapiens), sequence (P10276 whole entry, looked up, the tested form may be a part): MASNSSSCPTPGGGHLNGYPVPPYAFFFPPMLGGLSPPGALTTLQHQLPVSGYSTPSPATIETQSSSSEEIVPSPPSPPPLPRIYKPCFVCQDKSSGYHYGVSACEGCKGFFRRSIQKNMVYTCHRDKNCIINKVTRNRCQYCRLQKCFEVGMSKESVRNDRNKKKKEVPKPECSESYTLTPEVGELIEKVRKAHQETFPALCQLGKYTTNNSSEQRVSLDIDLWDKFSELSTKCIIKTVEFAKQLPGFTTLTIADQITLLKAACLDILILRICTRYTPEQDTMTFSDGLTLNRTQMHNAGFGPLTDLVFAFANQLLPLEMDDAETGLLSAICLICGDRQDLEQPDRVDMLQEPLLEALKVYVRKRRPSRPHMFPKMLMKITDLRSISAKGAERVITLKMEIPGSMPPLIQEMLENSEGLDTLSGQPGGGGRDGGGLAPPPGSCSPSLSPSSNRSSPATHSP
Summary of the method: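 HepG2 cells transiently transfected with multiple reporter units expressing chimeric RARα-GAL4 fusion, with GAL4-UAS-driven reporters. After 24 h compound exposure, reporter mRNA induction quantified by RT-PCR and capillary electrophoresis with fluorescent labeling; gain-of-signal fitted relative to DMSO control.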

[14] = target: Peroxisome proliferator-activated receptor gamma (Homo sapiens) (UniProt P37231); assay: ATG_PPARg_TRANS: Attagene TRANS-FACTORIAL HepG2 Assay for human Peroxisome Proliferator-activated Receptor-gamma (PPARg) (AID 2283007; active means hit-call score of the fitted dose curve at least 0.9, where 1 is the maximum)
Peroxisome proliferator-activated receptor gamma (Homo sapiens), sequence (P37231 whole entry, looked up): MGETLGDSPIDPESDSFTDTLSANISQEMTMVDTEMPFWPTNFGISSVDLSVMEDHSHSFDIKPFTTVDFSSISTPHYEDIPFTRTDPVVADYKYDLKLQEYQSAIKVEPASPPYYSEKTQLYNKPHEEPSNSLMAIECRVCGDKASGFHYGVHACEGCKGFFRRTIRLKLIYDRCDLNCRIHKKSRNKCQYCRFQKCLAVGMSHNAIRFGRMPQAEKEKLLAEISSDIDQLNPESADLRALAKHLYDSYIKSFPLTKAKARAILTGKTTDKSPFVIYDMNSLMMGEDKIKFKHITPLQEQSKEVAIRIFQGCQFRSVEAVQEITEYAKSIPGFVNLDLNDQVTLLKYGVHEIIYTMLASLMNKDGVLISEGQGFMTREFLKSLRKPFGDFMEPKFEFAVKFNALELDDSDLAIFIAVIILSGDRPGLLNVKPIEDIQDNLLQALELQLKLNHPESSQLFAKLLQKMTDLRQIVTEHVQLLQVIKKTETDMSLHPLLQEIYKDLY
Summary of the method: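 Multiplexed reporter transcription units in HepG2, 24 h dosing, reporter transcripts quantified by fluorescent RT-PCR and capillary electrophoresis. Increase over DMSO scored.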

[15] = target: Nuclear receptor subfamily 1 group I member 2 (Homo sapiens) (UniProt O75469); assay: ATG_PXR_TRANS: Attagene TRANS-FACTORIAL HepG2 Assay for human Pregnane X Receptor (PXR) (AID 2283008; active means hit-call score of the fitted dose curve at least 0.9, where 1 is the maximum)
Nuclear receptor subfamily 1 group I member 2 (Homo sapiens), sequence (O75469 whole entry, looked up, the tested form may be a part): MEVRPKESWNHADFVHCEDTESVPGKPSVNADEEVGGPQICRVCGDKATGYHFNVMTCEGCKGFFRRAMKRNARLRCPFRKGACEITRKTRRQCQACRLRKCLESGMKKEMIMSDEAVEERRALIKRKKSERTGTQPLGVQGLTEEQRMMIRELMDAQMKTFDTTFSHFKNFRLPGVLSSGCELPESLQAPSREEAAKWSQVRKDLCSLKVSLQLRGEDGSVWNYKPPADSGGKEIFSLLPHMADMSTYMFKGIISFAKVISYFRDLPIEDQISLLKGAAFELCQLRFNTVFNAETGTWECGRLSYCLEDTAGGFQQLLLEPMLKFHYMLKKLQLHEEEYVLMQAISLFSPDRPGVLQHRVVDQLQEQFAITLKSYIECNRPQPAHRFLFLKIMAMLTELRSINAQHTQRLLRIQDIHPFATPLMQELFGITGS
Summary of the method: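 HepG2 cells transiently transfected with multiple reporter units, here a PXR-GAL4 chimera driving a GAL4-UAS reporter; 24 h compound exposure. Reporter mRNA measured by RT-PCR, FAM labelling and capillary electrophoresis; gain of signal fitted against DMSO baseline.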

[16] = target: human Retinoic Acid Receptor gamma (RARg), RARG (gene 5916) (UniProt P13631); assay: ATG_RARg_TRANS: Attagene TRANS-FACTORIAL HepG2 Assay for human Retinoic Acid Receptor gamma (RARg) (AID 2283009; active means hit-call score of the fitted dose curve at least 0.9, where 1 is the maximum)
human Retinoic Acid Receptor gamma (RARg), RARG (gene 5916), sequence (P13631 whole entry, looked up, the tested form may be a part): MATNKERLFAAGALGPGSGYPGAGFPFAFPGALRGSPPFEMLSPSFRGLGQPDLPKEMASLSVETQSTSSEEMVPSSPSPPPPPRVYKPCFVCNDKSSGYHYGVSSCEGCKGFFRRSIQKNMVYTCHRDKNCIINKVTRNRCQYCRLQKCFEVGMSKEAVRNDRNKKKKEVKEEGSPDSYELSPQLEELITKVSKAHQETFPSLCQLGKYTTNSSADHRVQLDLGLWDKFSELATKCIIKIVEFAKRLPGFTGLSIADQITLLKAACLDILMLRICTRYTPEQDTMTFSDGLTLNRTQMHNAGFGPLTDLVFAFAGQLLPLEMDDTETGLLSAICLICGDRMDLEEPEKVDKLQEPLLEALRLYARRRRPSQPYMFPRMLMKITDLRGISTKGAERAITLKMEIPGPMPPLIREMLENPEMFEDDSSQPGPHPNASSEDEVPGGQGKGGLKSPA
Summary of the method: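 HepG2 cells transiently transfected with multiplexed reporter units expressing chimeric RARg-GAL4 and GAL4-UAS-driven reporters; 24 h compound exposure. Reporter mRNA quantified by RT-PCR with fluorescent labelling and capillary electrophoresis; gain-of-signal fitted relative to DMSO baseline.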

[17] = target: human Retinoid X Receptor beta (RXRb), RXRB (gene 6257) (UniProt P28702); assay: ATG_RXRb_TRANS: Attagene TRANS-FACTORIAL HepG2 Assay for human Retinoid X Receptor beta (RXRb) (AID 2283013; active means hit-call score of the fitted dose curve at least 0.9, where 1 is the maximum)
human Retinoid X Receptor beta (RXRb), RXRB (gene 6257), sequence (P28702 whole entry, looked up, the tested form may be a part): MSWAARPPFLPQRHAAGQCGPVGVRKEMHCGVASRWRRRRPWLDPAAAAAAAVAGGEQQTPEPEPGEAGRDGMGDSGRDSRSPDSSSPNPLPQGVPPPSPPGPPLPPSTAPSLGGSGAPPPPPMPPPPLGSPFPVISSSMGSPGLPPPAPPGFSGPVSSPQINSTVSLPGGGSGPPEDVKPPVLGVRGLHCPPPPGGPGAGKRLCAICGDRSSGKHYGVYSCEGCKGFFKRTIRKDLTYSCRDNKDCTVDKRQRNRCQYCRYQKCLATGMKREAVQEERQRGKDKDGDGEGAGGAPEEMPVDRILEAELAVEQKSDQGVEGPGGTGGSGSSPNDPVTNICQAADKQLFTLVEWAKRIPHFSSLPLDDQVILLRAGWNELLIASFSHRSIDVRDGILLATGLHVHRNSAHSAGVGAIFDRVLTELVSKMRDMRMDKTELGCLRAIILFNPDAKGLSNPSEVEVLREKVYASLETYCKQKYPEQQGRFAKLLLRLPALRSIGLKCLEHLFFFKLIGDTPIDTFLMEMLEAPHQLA
Summary of the method: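 HepG2 cells transiently transfected with multiplexed reporter units driven by GAL4-UAS and exogenous chimeric NR-Gal4 proteins; treated 24 h. Reporter mRNA measured by RT-PCR, 6-FAM labelling and capillary electrophoresis; gain-of-signal fitted versus DMSO baseline.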

[18] = target: human Peroxisome Proliferator-activated Receptor delta (PPARd), PPARD (gene 5467) (UniProt Q03181); assay: ATG_PPARd_TRANS: Attagene TRANS-FACTORIAL HepG2 Assay for human Peroxisome Proliferator-activated Receptor delta (PPARd) (AID 2283002; active means hit-call score of the fitted dose curve at least 0.9, where 1 is the maximum)
Summary of the method: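 Multiplexed trans-activation format: HepG2 liver cells expressing exogenous NR-Gal4 chimeras and GAL4-UAS reporters were exposed for 24 h. Reporter mRNA was detected by RT-PCR with capillary electrophoresis fluorescence; activity fitted as gain of signal relative to DMSO.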

[19] = target: human RAR-related Orphan Receptor beta (RORb), RORB (gene 6096) (UniProt Q92753); assay: ATG_RORb_TRANS: Attagene TRANS-FACTORIAL HepG2 Assay for human RAR-related Orphan Receptor beta (RORb) (AID 2283010; active means hit-call score of the fitted dose curve at least 0.9, where 1 is the maximum)
Summary of the method: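 HepG2 cells were transiently transfected with multiplexed GAL4-UAS reporter units expressing chimeric nuclear receptor–GAL4 proteins, then dosed for 24 h. Reporter mRNA was quantified by RT-PCR with fluorescent labelling and capillary electrophoresis; gain of signal was fitted relative to DMSO.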

[20] = target: human RAR-related Orphan Receptor gamma (RORg), RORC (gene 6097) (UniProt P51449); assay: ATG_RORg_TRANS: Attagene TRANS-FACTORIAL HepG2 Assay for human RAR-related Orphan Receptor gamma (RORg) (AID 2283011; active means hit-call score of the fitted dose curve at least 0.9, where 1 is the maximum)
human RAR-related Orphan Receptor gamma (RORg), RORC (gene 6097), sequence (P51449 whole entry, looked up, the tested form may be a part): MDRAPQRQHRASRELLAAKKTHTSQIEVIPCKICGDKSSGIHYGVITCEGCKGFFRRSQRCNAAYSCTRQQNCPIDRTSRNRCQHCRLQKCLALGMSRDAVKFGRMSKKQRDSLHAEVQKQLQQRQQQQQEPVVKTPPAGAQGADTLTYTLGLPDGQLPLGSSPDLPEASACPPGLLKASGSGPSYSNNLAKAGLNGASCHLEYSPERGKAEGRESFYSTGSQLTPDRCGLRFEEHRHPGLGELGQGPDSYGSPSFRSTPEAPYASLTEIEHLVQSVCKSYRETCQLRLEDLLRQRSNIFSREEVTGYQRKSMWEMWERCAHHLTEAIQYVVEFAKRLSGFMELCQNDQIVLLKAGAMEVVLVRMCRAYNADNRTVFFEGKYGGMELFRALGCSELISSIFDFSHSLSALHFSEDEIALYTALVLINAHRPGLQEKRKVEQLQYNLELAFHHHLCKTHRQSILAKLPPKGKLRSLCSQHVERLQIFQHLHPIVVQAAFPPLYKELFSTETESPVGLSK
Summary of the method: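 Reporter transcripts from a transfected RORg-GAL4 chimera in HepG2 cells were quantified 24 h after dosing by RT-PCR, 6-FAM labelling, HpaI digestion and capillary electrophoresis; increases over DMSO baseline were fitted.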

Measured: AC50

E-selectin (Homo sapiens), sequence (P16581 whole entry, looked up): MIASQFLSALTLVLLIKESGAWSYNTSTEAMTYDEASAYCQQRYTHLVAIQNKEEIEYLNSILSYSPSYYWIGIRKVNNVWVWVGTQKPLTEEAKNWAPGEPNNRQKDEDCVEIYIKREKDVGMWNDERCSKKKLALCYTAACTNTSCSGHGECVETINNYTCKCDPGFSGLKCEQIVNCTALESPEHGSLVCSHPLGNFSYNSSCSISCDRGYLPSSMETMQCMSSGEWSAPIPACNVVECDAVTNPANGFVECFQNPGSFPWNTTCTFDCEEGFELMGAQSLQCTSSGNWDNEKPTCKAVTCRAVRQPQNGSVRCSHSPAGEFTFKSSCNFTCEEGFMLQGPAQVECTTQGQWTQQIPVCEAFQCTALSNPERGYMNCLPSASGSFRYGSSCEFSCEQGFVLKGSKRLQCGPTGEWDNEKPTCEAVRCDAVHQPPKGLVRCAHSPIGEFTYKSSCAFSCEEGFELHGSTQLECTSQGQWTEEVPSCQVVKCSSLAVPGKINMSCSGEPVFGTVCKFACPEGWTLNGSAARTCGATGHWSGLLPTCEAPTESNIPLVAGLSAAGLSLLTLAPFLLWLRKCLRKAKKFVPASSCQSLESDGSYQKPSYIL

FC(F)(F)C(F)(F)C(F)(F)C(F)(F)C(F)(F)C(F)(F)C(F)(F)C(F)(F)CCS
inactive: [1] | [2] | [3] | [4] | [5] | [6] | [7] | [8] | [9] | [10] | [11]

CO[Si](OC)(c1ccccc1)c1ccccc1
active: [4] 37 µM | [15] 15.4 µM | [7] 31 µM | [9] 32 µM | [10] 0.148 µM | [11] 32.5 µM
not listed: [6] | [18] | [19] | [20]
inactive: all other assays above

CCCCNc1ccccc1
not listed: [2] | [5] | [12] | [13] | [16] | [20]
inactive: all other assays above

Cc1ccc(S(=O)(=O)OCC(F)(F)C(F)(F)C(F)(F)C(F)(F)C(F)(F)C(F)F)cc1
active: [4] 30 µM | [15] 2.98 µM | [17] 7.9 µM | [7] 33.4 µM | [8] 44.8 µM
inactive: [1] | [18] | [3] | [12] | [4] | [14] | [16] | [19] | [5] | [7] | [8] | [9] | [10] | [11]

FC1CC(F)(F)C(F)(F)C1(F)F (configuration not stated)
not listed: [5] | [15] | [16] | [17] | [18] | [19]
inactive: all other assays above

C=C(C)C(=O)OCCC(F)(F)C(F)(F)C(F)(F)C(F)(F)C(F)(C(F)(F)F)C(F)(F)F
not listed: [2] | [6] | [12] | [15] | [16] | [19] | [20]
inactive: all other assays above

FC(F)(F)C(F)(F)C(F)(F)N(C(F)(F)C(F)(F)C(F)(F)F)C(F)(F)C(F)(F)C(F)(F)F
not listed: [2] | [5] | [15] | [19] | [20]
inactive: all other assays above

CS(C)(=O)=O
inactive: [1] | [2] | [3] | [4] | [15] | [5] | [7] | [8] | [9] | [10] | [11]

O=S(=O)(OCC(F)F)C(F)(F)F
not listed: [6] | [12] | [13] | [15] | [16] | [17] | [19]
inactive: all other assays above

O=C(O)C(F)(F)C(F)(F)C(F)(F)C(F)(F)F
not listed: [6] | [12] | [13] | [18]
inactive: all other assays above

C=CC(F)(F)C(F)(F)C(F)(F)C(F)(F)C(F)(F)C(F)(F)C(F)(F)C(F)(F)C=C
not listed: [2] | [6] | [13] | [15]
inactive: all other assays above

Oc1ccc(Nc2ccccc2)cc1
active: [1] 0.547 µM | [4] 14.6 µM | [14] 23.4 µM | [7] 20 µM | [8] 13.4 µM | [10] 9.6 µM | [11] 20 µM
not listed: [12] | [13] | [15] | [16] | [20]
inactive: all other assays above

O=S(=O)(O)C(F)(F)C(F)(F)C(F)(F)C(F)(F)C(F)(F)C(F)(F)C(F)(F)F
active: [2] 21.7 µM and 24.7 µM | [14] 33.4 µM and 33.2 µM
not listed: [6] | [15] | [18]
inactive: all other assays above

CCCCC(CC)COP(=O)(O)OCC(CC)CCCC (configuration not stated)
inactive: [1] | [3] | [19] | [7] | [8] | [9] | [10] | [11]
active: [2] 16.5 µM | [4] 36 µM | [14] 7.51 µM | [15] 15.4 µM

C=C(C)C(=O)OCC(F)(F)C(F)(F)C(F)(F)C(F)(F)C(F)(F)C(F)(F)C(F)(F)F
not listed: [2] | [5] | [6] | [13] | [20]
inactive: all other assays above
